PKA-R2B act = activates the human PKA-R2B holoenzyme complex; AID 504700; hit rate 0.079% among 340,000; PKA-R2B holoenzyme dissociation, Cy5-IP20 fluorescence polarization; R2B truncated from residue 108, S112A mutant; 0% DMSO only, 100% 113 µM cGMP; activation, % at 11.4 µM;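 active means activation above a cutoff set at the mean over all compounds plus 3 SD, cut at about 18% in these data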;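 further: higher means more holoenzyme dissociation and a rise in polarization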
Target sequence (P31323 whole entry, looked up, other chains not shown, the tested form may be a part): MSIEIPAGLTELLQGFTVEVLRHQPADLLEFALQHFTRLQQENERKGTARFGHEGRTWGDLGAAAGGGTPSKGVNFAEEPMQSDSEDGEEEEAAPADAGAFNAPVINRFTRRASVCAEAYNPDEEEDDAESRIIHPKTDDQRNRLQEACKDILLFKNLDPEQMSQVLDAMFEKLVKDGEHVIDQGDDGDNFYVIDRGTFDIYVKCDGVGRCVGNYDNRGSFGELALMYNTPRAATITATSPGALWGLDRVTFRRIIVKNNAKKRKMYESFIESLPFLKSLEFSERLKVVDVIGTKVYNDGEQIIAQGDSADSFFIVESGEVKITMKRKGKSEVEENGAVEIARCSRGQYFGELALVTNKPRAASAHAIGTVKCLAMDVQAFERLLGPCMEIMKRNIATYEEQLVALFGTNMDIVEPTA
PKA-R1A act = activators of PKA-R1A complex | AID 504707 | PKA-R1A dissociation, Cy5-IP20 fluorescence polarization; scaled: DMSO 0%, 113 µM cGMP 100% | hit rate 0.083% among 340,000 | activation, % at 11.4 µM;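 active means percent activation above the mean of all tested compounds plus 3 SD, cut at about 19% in these data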;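 further: higher means more PKAc released from R1A so a rise in polarization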
MsrA inhibitor = inhibits bovine methionine sulfoxide reductase A; purified bovine MsrA, absorbance read-out; AID 651718; inhibition, % at 15.5 µM; hit rate 0.75% among 360,000; in the data active means inhibition above about 4.5%
Mot1-301 SUMO = SUMOylation pathway inhibition by Mot1-301 growth rescue | S. cerevisiae Mot1-301 growth rescue, ATP luminescence, 38.5C; percent above DMSO median, 100 means doubled | growth rescue, % at 18.8 µM | hit rate 1% among 320,000 | AID 2716;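 active means every valid replicate shows activation above 250% relative to neutral control wells; inactive means the rest, any valid replicate at or below 250%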
MsrA act = activates bovine MsrA enzyme. purified bovine MsrA, absorbance read-out. activation, % at 10.6 µM. hit rate 0.3% among 360,000; in the data active means activation above about 7.5%
Yeast Mot1 SUMO = yeast SUMO pathway inhibition in dose response | 2,300 tested, under 10 active | S. cerevisiae Mot1-301 galactose growth, ATP luminescence, 24 h; -100 = growth of slx-deleted rescue strain | shares compounds with Mot1-301 SUMO | growth activity, percent, % at 42 µM;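 active means Signal drops as the depositor expects, and the fitted half-maximal dose is no more than ten times the top valid tested dose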;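 further: more negative values mean stronger growth rescue toward the control strain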
R2B FP artifact = counter-screen for PKA-R2B activators: fluorescence polarization artifacts | shares compounds with PKA-R2B act | FP artifact counterscreen | activation, % at 11.4 µM | hit rate 6% among 270 | AID 504796; in the data active means activation above about 20%;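 further: Cy5 labelled IP20 peptide probe with compound but no PKA protein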
PKA-R2B confirm = PKA-R2B complex activation, confirmation | hit rate 9% among 270 | shares compounds with PKA-R2B act | fluorescence polarization | AID 504797 | activation, % at 11.4 µM; in the data active means activation above about 19%
Target sequence (P31323 whole entry, looked up): as the sequence (P31323 whole entry, looked up, other chains not shown, the tested form may be a part) above
R1A FP artifact = counter-screen for PKA-R1A activators: fluorescence polarization artifacts. shares compounds with PKA-R1A act. Cy5-IP20 peptide alone, fluorescence polarization artifact counterscreen. activation, % at 11.4 µM. hit rate 7% among 280. AID 504799;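 active means mean activation over triplicate runs exceeds the adjusted cutoff derived for the parent primary screen, cut at about 19% in these data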;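 further: no PKA protein present so any polarization rise reflects compound interference; higher means stronger polarization artifact and likely false positive in parent screen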
PKA-R1A confirm = confirmation of PKA-R1A complex activators. shares compounds with PKA-R1A act. Cy5-IP20 fluorescence polarization, PKA-R1A holoenzyme dissociation. activation, % at 11.4 µM. hit rate 9% among 280. AID 504800;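 active means mean activation over replicate wells exceeds the adjusted hit threshold taken from the earlier primary screen, cut at about 20% in these data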
Large screens that a line does not name were inactive (follow-up assays come after a bar, where shown). A selection: hits, their analogues and other compounds. The true share with any hit is near 2%.

COC(=O)c1c(C)n(Cc2ccc3c(c2)OCO3)c2ccc(O)cc12	Mot1-301 SUMO 696 | Yeast Mot1 SUMO inactive
Cc1cc(N2CCNC[C@H]2C)ccc1N1CCN[C@H](C)C1	none (no result: PKA-R2B act, PKA-R1A act, Mot1-301 SUMO, MsrA act)
CCC(CO)(C(=O)OC1C[N+]2(C)CCC1CC2)c1ccccc1 (centres undefined)	PKA-R2B act 20 | R2B FP artifact inactive | PKA-R2B confirm inactive
CN(C(=O)Cc1ccc(Cl)c(Cl)c1)C(CN1CCCC1)c1cccc(OCC(=O)O)c1 (centres undefined)	PKA-R1A act 19 | R1A FP artifact inactive | PKA-R1A confirm inactive
CCN(CC)CCCOC(=O)C(OC(C)C)(c1ccccc1)c1ccccc1	none
CCN(CC)P(=S)(c1c(C)nc2ccccn12)c1c(C)nc2ccccn12	none
C=C1[C@H]2CC[C@H]3[C@]4(C)C[C@H](O[C@@H]5OC(CO)[C@@H](OSOOO)[C@H](OS(=O)(=O)O)[C@H]5OC(=O)CC(C)C)C[C@@H](C(=O)O)[C@H]4CC[C@]3(C2)[C@H]1O (some centres undefined)	PKA-R1A act 19 | R1A FP artifact inactive | PKA-R1A confirm inactive
CC1=CP(=O)(Oc2ccc([N+](=O)[O-])cc2)CC1 (centres undefined)	PKA-R1A act 19 (no result: Mot1-301 SUMO) | R1A FP artifact inactive | PKA-R1A confirm inactive
COC(=O)C1C(c2ccc(Cl)cc2)CC2CCC1N2C (centres undefined)	none (no result: PKA-R2B act, PKA-R1A act, Mot1-301 SUMO, MsrA act)
O=C(NCCN1CCC2(CC1)C(=O)NCN2c1ccccc1)c1cccc2c1-c1ccccc1C2=O	none (no result: PKA-R2B act, PKA-R1A act, Mot1-301 SUMO, MsrA act)
O=C(O)C(Br)Br	none (no result: PKA-R2B act, PKA-R1A act, Mot1-301 SUMO, MsrA act)
CCC1C(c2ccccc2)NC(c2ccccc2)CC1(O)c1ccc(F)cc1 (centres undefined)	Mot1-301 SUMO 683 | Yeast Mot1 SUMO inactive
CCOP(=O)(OCC)c1cc(CC)ccc1O	Mot1-301 SUMO active | Yeast Mot1 SUMO inactive
CCOC(=O)C1=C(C(=O)OCC)C2(c3ccccc3)c3ccccc3C1(C)N2C (centres undefined)	none (no result: PKA-R2B act, PKA-R1A act, Mot1-301 SUMO, MsrA act)
Cc1cccc(OCC(=O)N2CCN(Cc3ccc4c(c3)OCO4)CC2)c1	none
Cc1ccc(OC(=O)N(C)C[C@@H]2OCc3ccccc3-c3c(n(C)c4ccccc34)C(=O)N([C@H](C)CO)C[C@H]2C)cc1	none (no result: PKA-R2B act, PKA-R1A act, Mot1-301 SUMO, MsrA act)
CC1([N+](=O)[O-])COP(=O)(Nc2ccccc2F)OC1 (centres undefined)	none (no result: Mot1-301 SUMO)
CCC(=O)N1CC(=O)Nc2ccc(F)cc2C1c1ccccc1 (centres undefined)	none
Cc1cc(N2CCNC[C@H]2C)ccc1N1CC[C@@H](O)C1	none (no result: PKA-R2B act, PKA-R1A act, Mot1-301 SUMO, MsrA act)
CCOC(=O)c1c(C)n(Cc2ccc3c(c2)OCO3)c2ccc(O)cc12	none
C[N+](C)(C)CC(=O)Nc1ccc(Cl)cc1C(=O)c1ccccc1	Mot1-301 SUMO 415 | Yeast Mot1 SUMO inactive
C[C@H]1CNCCN1c1ccc(N2CC[C@H](O)C2)c(C#N)c1	none (no result: PKA-R2B act, PKA-R1A act, Mot1-301 SUMO, MsrA act)
CCOC(C(=O)OCCCN(CC)CC)(c1ccccc1)c1ccccc1	Mot1-301 SUMO 510 | Yeast Mot1 SUMO inactive
O=C(COc1ccccc1Cl)N1CCCC(N2CCN(c3ccc(F)cc3)CC2)C1 (centres undefined)	PKA-R1A act 19 | R1A FP artifact inactive | PKA-R1A confirm inactive
OC1(c2ccc(F)cc2)CC2CCC(C1)N2Cc1nnnn1C1CCCCC1 (centres undefined)	Mot1-301 SUMO 674 | Yeast Mot1 SUMO inactive
COC(=O)[C@@H]1[C@@H](C(=O)OC)C2(c3ccccc3-c3ccccc32)N(c2ccc(Cl)cc2)N1C#N	Mot1-301 SUMO 427 | Yeast Mot1 SUMO inactive
N#Cc1ccc2nc(-c3ccc(CN4CCC(n5nnc6ccccc65)CC4)cc3)c(-c3ccccc3)nc2c1	none (no result: PKA-R2B act, PKA-R1A act, Mot1-301 SUMO, MsrA act)
CC(C)C/C(=N/O)c1c[nH]c2ccccc12	Mot1-301 SUMO 572 | Yeast Mot1 SUMO inactive
Cc1cc(/C=C2\C(=O)NC(=O)N(c3ccccc3F)C2=O)c(C)n1-c1cc(C(=O)O)cc(C(=O)O)c1	Mot1-301 SUMO 737 | Yeast Mot1 SUMO inactive
COc1ccc(Oc2c(C)oc3cc(OC(=O)N(C)C)ccc3c2=O)cc1	Mot1-301 SUMO 524 | Yeast Mot1 SUMO inactive
Cc1cc(N2CCNC[C@@H]2C)ccc1N1CCN[C@@H](C)C1	none (no result: PKA-R2B act, PKA-R1A act, Mot1-301 SUMO, MsrA act)
COc1ccc2c(c1)[C@@]13CCC=C[C@H]1[C@@H](C2)NCC3	Mot1-301 SUMO 455 | Yeast Mot1 SUMO inactive
OCCN1C2CCC1CC(O)(c1ccc(F)cc1)C2 (centres undefined)	none
CN(C)CCCNCC(=O)Nc1ccc(Cl)cc1C(=O)c1ccccc1	none
CN(C)C1(c2nnnn2-c2ccc(Cl)cc2)CCCCC1	Mot1-301 SUMO 737 | Yeast Mot1 SUMO inactive
CCOc1c(P(=S)(N(C)C)N(C)C)c(C)nn1-c1ccccc1	Mot1-301 SUMO 891 | Yeast Mot1 SUMO inactive
O=C(O)c1cc(S(=O)(=O)N2CC3CC(C2)c2cccc(=O)n2C3)ccc1F (centres undefined)	none (no result: PKA-R2B act, PKA-R1A act, Mot1-301 SUMO, MsrA act)
COc1ccc(NP2(=O)OCC(C)(N)CO2)cc1 (centres undefined)	PKA-R1A act 20 (no result: Mot1-301 SUMO) | R1A FP artifact inactive | PKA-R1A confirm inactive
Cc1ccc2nc(-c3ccc(CN4CCC(n5c(=O)[nH]c6cc(Cl)ccc65)CC4)cc3)c(-c3ccccc3)nc2c1	none (no result: PKA-R2B act, PKA-R1A act, Mot1-301 SUMO, MsrA act)
C=C1C(O)[C@@H]2O[C@]3(CC[C@H](/C=C/C(C)[C@@H]4CC(C)=CC5(O[C@H](C[C@@](C)(O)C(=O)O)CCC5O)O4)O3)CC[C@H]2O[C@@H]1C(O)CC(C)[C@H]1OC2(CCCCO2)CCC1C (some centres undefined)	Mot1-301 SUMO 888 (no result: PKA-R2B act, PKA-R1A act, MsrA inhibitor, MsrA act) | Yeast Mot1 SUMO inactive
CN(C(=O)c1ccc(Cl)nc1)C1(c2ccccc2Cl)CCCCC1=O (centres undefined)	PKA-R2B act 21 | R2B FP artifact inactive | PKA-R2B confirm inactive
C=CCN1CC[C@]23c4c5ccc(O)c4OC2C(=O)CC[C@@]3(O)[C@H]1C5 (some centres undefined)	none (no result: PKA-R2B act, PKA-R1A act, Mot1-301 SUMO, MsrA act)

Source: PubChem
